In PubChem BioAssay (NCATS):
Records with an inconclusive call do not appear. A number with no mark means an inactive call. The source made the active and inactive calls. Calls come from the whole dose curve; as a rule, active = well fitted curve in the direction sought with a large enough effect; inconclusive = small, poorly fitted or top-dose-only effect, or another doubt; inactive = no such curve, though single readings can be large; an effect the other way counts as inactive or inconclusive.

How the values were obtained:
HEK293 = assay: Cytotoxic Profiling of Annotated Libraries Using Quantitative High-Throughput Screening (AID 1296008); details: Five cell lines viability, CellTiter-Glo ATP luminescence, 48-72 h; max response: active compounds read low; note: nearly all actives have a fitted effect of over 60% in size
Method in brief: (§1)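 Compounds were pin-transferred onto cells and incubated 48 or 72 hr at 37 degree Celsius, 95% humidity. CellTiter-Glo was added, plates sat 10 min at room temperature, then ATP-coupled luminescence was imaged as the viability read-out.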

HaCat = assay: as above; details: Five cell lines viability, CellTiter-Glo ATP luminescence, 48-72 h; max response: active compounds read low
Method in brief: as §1

KB-3-1 = assay: as above; details: Five cell lines viability, CellTiter-Glo ATP luminescence, 48-72 h; max response: active compounds read low
Method in brief: as §1

NIH3T3 = assay: as above; details: Five cell lines viability, CellTiter-Glo ATP luminescence, 48-72 h; max response: active compounds read low
Method in brief: as §1

C33A = assay: Primary qHTS to identify gynecologic anti-cancer compounds using libraries of approved drugs and bioactive compounds (AID 1345084); details: Gynecologic cancer cell panel viability, ATPlite luminescence, 48 h; series mostly up to 57.5 µM; note: nearly all actives have a fitted effect of over 55% in size
Method in brief: (§2)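 Measured: luminescence after ATPlite addition (15 min, RT). Exposure: 48 h, 37 C, 5% CO2.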

CASKI = assay: as above; details: Gynecologic cancer cell panel viability, ATPlite luminescence, 48 h; series mostly up to 57.5 µM
Method in brief: as §2

Es-2 = assay: as above; details: Gynecologic cancer cell panel viability, ATPlite luminescence, 48 h; series mostly up to 57.5 µM
Method in brief: as §2

HeLa = assay: as above; details: Gynecologic cancer cell panel viability, ATPlite luminescence, 48 h; series mostly up to 57.5 µM
Method in brief: as §2

Hek293T = assay: as above; details: Gynecologic cancer cell panel viability, ATPlite luminescence, 48 h, control line for the selectivity index; series mostly up to 57.5 µM
Method in brief: as §2

JEG-3 = assay: as above; details: Gynecologic cancer cell panel viability, ATPlite luminescence, 48 h; series mostly up to 57.5 µM
Method in brief: as §2

CAOV3 = assay: as above; details: Gynecologic cancer cell panel viability, ATPlite luminescence, 48 h; series mostly up to 57.5 µM
Method in brief: as §2
% is set by controls: 0 for no effect and ±100 for the full control effect; potency is the fitted concentration of half-maximal effect.

**Q.** `C[C@@H]1O[C@@H](O[C@H]2[C@H](O)[C@@H](O)[C@H](OC3CCC4(C)C5CCC(C)(C(CO)OC6OC(CO)C(O)C(O)C6O)CC5=CCC4C3(C)C)O[C@@H]2CO)[C@H](O)[C@H](O)[C@H]1O` (stereo not given in full) was tested. Which max response (HEK293) did it give?
**A.** 4.31%

**Q.** And the max response (HaCat)?
**A.** -0.0812%

**Q.** What about the max response (KB-3-1) of the same compound?
**A.** 0.989%

**Q.** And the max response (NIH3T3)?
**A.** 3.8%

**Q.** And the Potency (C33A)?
**A.** inactive

**Q.** And the Potency (CASKI)?
**A.** inactive

**Q.** And the Potency (Es-2)?
**A.** inactive

**Q.** And the Potency (HeLa)?
**A.** inactive

**Q.** And the Potency (Hek293T)?
**A.** inactive

**Q.** What about the Potency (JEG-3) of the same compound?
**A.** inactive

**Q.** With `C[C@]1(CO)CCC[C@]2(C)C3=C(CCC12)COC3` (stereo not given in full) as the compound, how does the max response (HEK293) read?
**A.** -9.57%

**Q.** What about the max response (HaCat) of the same compound?
**A.** -11.9%

**Q.** What about the max response (KB-3-1) of the same compound?
**A.** 5.06%

**Q.** What about the max response (NIH3T3) of the same compound?
**A.** 4.03%

**Q.** What about the Potency (C33A) of the same compound?
**A.** inactive

**Q.** And the Potency (CASKI)?
**A.** inactive

**Q.** What about the Potency (Es-2) of the same compound?
**A.** inactive

**Q.** What about the Potency (HeLa) of the same compound?
**A.** inactive

**Q.** What about the Potency (Hek293T) of the same compound?
**A.** inactive

**Q.** What about the Potency (JEG-3) of the same compound?
**A.** inactive

**Q.** `CCC(COC)n1nnc2c(Nc3ccc(OC)cc3C)nc(C)cc21` (stereo not given) was tested. Which max response (HEK293) did it give?
**A.** -7.21%

**Q.** And the max response (HaCat)?
**A.** -0.414%

**Q.** And the max response (KB-3-1)?
**A.** 6.85%

**Q.** What about the max response (NIH3T3) of the same compound?
**A.** 2.01%

**Q.** What about the Potency (C33A) of the same compound?
**A.** inactive

**Q.** What about the Potency (CASKI) of the same compound?
**A.** inactive

**Q.** What about the Potency (Es-2) of the same compound?
**A.** inactive

**Q.** And the Potency (HeLa)?
**A.** inactive

**Q.** What about the Potency (Hek293T) of the same compound?
**A.** inactive

**Q.** And the Potency (JEG-3)?
**A.** inactive

**Q.** `COC(=O)C1=CO[C@@H](O)C2C(CO)=CCC12` (stereo not given in full) was tested. Which max response (HEK293) did it give?
**A.** 4.75%

**Q.** And the max response (HaCat)?
**A.** -12%

**Q.** What about the max response (KB-3-1) of the same compound?
**A.** -1.48%

**Q.** And the max response (NIH3T3)?
**A.** -2.89%

**Q.** What about the Potency (C33A) of the same compound?
**A.** inactive

**Q.** And the Potency (CASKI)?
**A.** inactive

**Q.** And the Potency (Es-2)?
**A.** inactive

**Q.** And the Potency (HeLa)?
**A.** inactive

**Q.** And the Potency (Hek293T)?
**A.** inactive

**Q.** What about the Potency (JEG-3) of the same compound?
**A.** inactive

**Q.** What does the source list for `C/C=C/C=C/C(=O)N1CC[C@]23c4ccccc4N[C@H]4N(C)c5cccc6c5[C@@]42CCN([C@H]6C2OC2(C)C)[C@H]13` (stereo not given in full)?
**A.** max response (HEK293): -2.78%; max response (HaCat): -7.02%; max response (KB-3-1): 9.01%; max response (NIH3T3): 3.9%; Potency (C33A): inactive; Potency (CASKI): inactive; Potency (Es-2): inactive; Potency (HeLa): inactive; Potency (Hek293T): inactive; Potency (JEG-3): inactive

**Q.** Which results are given for `CN1c2ccccc2C(=O)N2CCC3c4ccccc4NC3C21` (stereo not given)?
**A.** Potency (HEK293): 2550 nM (active); Potency (HaCat): 2020 nM (active); Potency (KB-3-1): 3600 nM (active); Potency (NIH3T3): 7180 nM (active); Potency (C33A): inactive; Potency (Hek293T): 5620 nM (active); Potency (JEG-3): 3980 nM (active)

**Q.** Which results are given for `OC[C@H]1O[C@@H](OC[C@H]2O[C@@H](OC/C=C/c3ccccc3)[C@H](O)[C@@H](O)[C@@H]2O)[C@@H](O)[C@@H]1O`?
**A.** max response (HEK293): 4.4%; max response (HaCat): -0.518%; outcome (KB-3-1): inactive; max response (NIH3T3): 2.42%; Potency (C33A): inactive; Potency (CASKI): inactive; Potency (Es-2): inactive; Potency (HeLa): inactive; Potency (Hek293T): inactive; Potency (JEG-3): inactive

**Q.** Which max response (HEK293) does the source give for `CC(=O)N[C@H]1[C@H](O[C@H]2CC[C@@]3(C)C(CC[C@]4(C)C3CC=C3C5CC(C)(C)CC[C@]5(C(=O)O)[C@H](O)C[C@]34C)C2(C)C)O[C@H](CO[C@@H]2OC[C@H](O)[C@H](O)[C@H]2O[C@@H]2OC[C@@H](O)[C@H](O)[C@H]2O)[C@@H](O)[C@@H]1O` (stereo not given in full) here?
**A.** -1.2%

**Q.** What about the max response (HaCat) of the same compound?
**A.** -6.42%

**Q.** And the max response (KB-3-1)?
**A.** 4.32%

**Q.** What about the max response (NIH3T3) of the same compound?
**A.** -13.2%

**Q.** What about the activity change, negative = cytotoxicity (C33A) of the same compound?
**A.** -5.03% [at 11.6 µM]

**Q.** And the activity change, negative = cytotoxicity (CASKI)?
**A.** -1.03% [at 11.6 µM]

**Q.** What about the activity change, negative = cytotoxicity (Es-2) of the same compound?
**A.** -1.64% [at 11.6 µM]

**Q.** And the activity change, negative = cytotoxicity (HeLa)?
**A.** -4.4% [at 11.6 µM]

**Q.** What about the activity change, negative = cytotoxicity (Hek293T) of the same compound?
**A.** 3.72% [at 11.6 µM]

**Q.** And the activity change, negative = cytotoxicity (JEG-3)?
**A.** 4.23% [at 11.6 µM]

**Q.** Which max response (HEK293) does the source give for `CCC(O)(C(=O)OCc1ccccc1NC(=O)CCC(=O)O)C(C)O` (stereo not given) here?
**A.** -0.446%

**Q.** And the max response (HaCat)?
**A.** -3.62%

**Q.** And the outcome (KB-3-1)?
**A.** inactive

**Q.** What about the max response (NIH3T3) of the same compound?
**A.** -2.36%

**Q.** And the Potency (C33A)?
**A.** inactive

**Q.** And the Potency (CASKI)?
**A.** inactive

**Q.** What about the Potency (Es-2) of the same compound?
**A.** inactive

**Q.** And the Potency (HeLa)?
**A.** inactive

**Q.** What about the Potency (Hek293T) of the same compound?
**A.** inactive

**Q.** What about the Potency (JEG-3) of the same compound?
**A.** inactive

**Q.** `O=C(NCc1ccc(S(=O)(=O)c2cc(F)cc(F)c2)cc1)c1ccc2nccn2c1` was tested. Which Potency (HEK293) did it give?
**A.** 5.2 nM (active)

**Q.** What about the Potency (HaCat) of the same compound?
**A.** 32.6 nM (active)

**Q.** And the Potency (KB-3-1)?
**A.** 4.6 nM (active)

**Q.** What about the Potency (NIH3T3) of the same compound?
**A.** 46.1 nM (active)

**Q.** What about the Potency (CAOV3) of the same compound?
**A.** 316 nM (active)

**Q.** `COc1cc(C(=O)NC2CCN(C)CC2)ccc1Nc1ncc2c(n1)N(C1CCCC1)CC(F)(F)C(=O)N2C` was tested. Which Potency (HEK293) did it give?
**A.** 14.6 nM (active)

**Q.** What about the Potency (HaCat) of the same compound?
**A.** 116 nM (active)

**Q.** And the Potency (KB-3-1)?
**A.** 5.8 nM (active)

**Q.** What about the Potency (NIH3T3) of the same compound?
**A.** 2060 nM (active)

**Q.** What about the Potency (CAOV3) of the same compound?
**A.** 25100 nM (active)

**Q.** How did the max response (HEK293) turn out when `OC/C=C/C=C/[C@H]1Cc2cc(O)cc(O)c2O1` was run?
**A.** -7.6%

**Q.** What about the max response (HaCat) of the same compound?
**A.** -12.2%

**Q.** And the max response (KB-3-1)?
**A.** 6.07%

**Q.** What about the max response (NIH3T3) of the same compound?
**A.** 1.57%

**Q.** What about the Potency (C33A) of the same compound?
**A.** inactive

**Q.** And the Potency (CASKI)?
**A.** inactive

**Q.** What about the Potency (Es-2) of the same compound?
**A.** inactive

**Q.** What about the Potency (HeLa) of the same compound?
**A.** inactive

**Q.** And the Potency (Hek293T)?
**A.** inactive

**Q.** And the Potency (JEG-3)?
**A.** inactive

**Q.** For `Cc1cnc(NC(=O)Nc2cc(Br)c(C)cc2OCC2CNCCO2)cn1` (stereo not given), which Potency (HEK293) is on record?
**A.** 1300 nM (active)

**Q.** And the max response (HaCat)?
**A.** -19%

**Q.** And the Potency (KB-3-1)?
**A.** 14600 nM (active)

**Q.** And the Potency (NIH3T3)?
**A.** 2310 nM (active)

**Q.** What about the Potency (C33A) of the same compound?
**A.** inactive

**Q.** And the Potency (CASKI)?
**A.** inactive

**Q.** And the Potency (Hek293T)?
**A.** 8910 nM (active)

**Q.** What about the Potency (JEG-3) of the same compound?
**A.** inactive
